Measured values as given in PubChem BioAssay (Tox21).
A number with no mark means an inactive call. Results filed as inconclusive are left out. A call without a number means that no potency is given here. Activity calls are given as the source filed them. Unless noted, the call rests on the fitted dose curve; in most records, active means well fitted curve in the direction sought with a large enough effect in the repeat runs; inconclusive means weak or mixed curves; inactive means no such curve, though single readings can be large; an effect the other way counts as inactive or inconclusive.

Legend:
[1] = qHTS assay to identify small molecule antagonists of the androgen receptor (AR) signaling pathway using the MDA cell line in the presence of 0.5 nM R1881 - cell viability counter screen (AID 1259242); further: nearly all actives have a fitted effect of over 45% in size
Summary of the method: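 Steps: plate MDA-kb2 cells, rest 5 hr at 37C without CO2; pin in compounds in DMSO; add R1881 to 0.5 nM final; incubate 16 hr; add CellTiter-Fluor, 30 min; read fluorescence.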

[2] = molecular target: Estrogen receptor (Homo sapiens) (UniProt P03372); test: qHTS assay to identify small molecule antagonists of the estrogen receptor alpha (ER-alpha) signaling pathway using the BG1 cell line in the presence of 0.1 nM 17-beta-estradiol (AID 1259244); further: nearly all actives have a fitted effect of over 50% in size; further: potency means the concentration at half of the fitted maximal effect
Summary of the method: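 Antagonist mode: compounds in DMSO are pinned onto VM7Luc4E2 reporter cells, 0.1 nM final 17beta-estradiol is added, and after 22 h at 37C luciferase luminescence is measured with ONE-Glo.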

[3] = qHTS assay to identify small molecule phospholipidosis (PLD) inducers (AID 1259344; active means well fitted curve in the direction sought with a large enough effect; an effect the other way counts as inactive or inconclusive)
Summary of the method: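 After 4 h attachment on collagen I, HepG2 cells were dosed with compound alongside LipidTOX Red, kept 24 h at 37 C, fixed, and imaged for lamellar phospholipid pits.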

[4] = qHTS assay to identify small molecule HDAC inhibitors (AID 1259364); further: potency means the concentration at half of the fitted maximal effect;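 further: wild-type HCT-116 cells with endogenous class I/II HDAC activity; nearly all actives have a fitted effect of over 45% in size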
Summary of the method: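 Cells (HCT-116, wild type) are seeded at 1,500 per well, incubated overnight, treated with compound in DMSO for 2 hr, then developed with HDAC-Glo I/II reagent for 30 min at room temperature.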

[5] = qHTS assay to identify small molecule HDAC inhibitors - cell viability counter screen (AID 1259365); further: series mostly up to about 92 µM; nearly all actives have a fitted effect of over 50% in size
Summary of the method: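 Wild-type HCT-116 cells were seeded at 1,500 per well, incubated overnight at 37 C, then exposed to compounds in DMSO for 2hr. Viability was read by CellTiter-Glo luminescence after 30min at room temperature.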

[6] = qHTS assay to identify small molecule agonists of the sonic hedgehog signaling (Shh) pathway - cell viability counter screen (AID 1259366); further: nearly all actives have a fitted effect of over 50% in size
Summary of the method: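 NIH/3T3-derived 3T3 Gli1-Luc cells (stable Gli1-responsive firefly luciferase reporter) were seeded, rested 4 hr at 37 C/5% CO2, then exposed to compounds in DMSO for 24 hr; viability was read by CellTiter-Fluor fluorescence in the same wells.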

[7] = qHTS assay to identify small molecule antagonists of the sonic hedgehog signaling (Shh) pathway - cell viability counter screen (AID 1259367); further: nearly all actives have a fitted effect of over 55% in size
Summary of the method: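 Conditioned medium drove Shh signaling in 3T3 Gli1-Luc cells exposed to compounds at 37C and 5% CO2. Viability was determined from CellTiter-Fluor fluorescence, with reagent incubated 1 hr after 23 hr of treatment.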

[8] = qHTS assay to identify small molecule agonists of the sonic hedgehog signaling (Shh) pathway (AID 1259368; calls by dose curve; further: series mostly up to about 92 µM; nearly all actives have a fitted effect of over 15% in size)
Summary of the method: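 Cells of a mouse NIH/3T3 clone stably expressing luciferase under the Gli1 transcriptional response element are exposed to test chemicals for 24 hr at 37 C. Pathway activation is detected as a rise in luminescence.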

[9] = molecular target: Estrogen receptor beta (Homo sapiens) (UniProt Q92731); test: qHTS assay to identify small molecule agonists of the estrogen receptor beta (ER-beta) signaling pathway (AID 1259377; active means well fitted activation curve with a large enough effect in the signal ratio in the repeat runs, not every such curve was filed as active; the % refers to the signal ratio)
Summary of the method: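 ER-beta-UAS-bla HEK293T (GripTite) cells carrying a UAS-driven beta-lactamase reporter, in medium with 2% charcoal-stripped FBS, were exposed to compounds for 16 hr at 37C; LiveBLAzer B/G FRET substrate was then added and fluorescence read after 2 hours at room temperature.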

[10] = qHTS assay to identify small molecule agonists of the androgen receptor (AR) signaling pathway in the presence of an antagonist - cell viability counter screen (AID 1259379);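 further: MDA-kb2 human breast cancer cells carrying an MMTV luciferase reporter; series mostly up to about 92 µM; nearly all actives have a fitted effect of over 25% in size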
Summary of the method: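 Cytotoxicity is assessed by CellTiter-Fluor in MDA-kb2 cells carrying an MMTV-driven luciferase reporter. Cells receive 3.0uM nilutamide plus compounds at 15 concentrations and incubate 16 hr at 37C without CO2 before fluorescence reading.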

[11] = qHTS assay to identify small molecule agonists of the estrogen receptor beta (ER-beta) signaling pathway - cell viability counter screen (AID 1259380); further: nearly all actives have a fitted effect of over 30% in size
Summary of the method: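 Cytotoxicity is measured in parallel with the reporter screen: after 16 hr compound exposure at 37C and a 2 hr LiveBLAzer step, CellTiter-Glo is added to the same ER-beta-UAS-bla HEK293T wells and luminescence read after 30 min.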

[12] = qHTS assay to identify small molecule antagonists of the estrogen receptor beta (ER-beta) signaling pathway - cell viability counter screen (AID 1259382); further: series mostly up to about 92 µM; nearly all actives have a fitted effect of over 55% in size
Summary of the method: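 Cytotoxicity counter screen multiplexed with the beta-lactamase antagonist assay: GripTite HEK293T ER-beta-bla cells were treated 16 hr with test chemicals in the presence of 1nM 17-beta-estradiol, and viability was measured by CellTiter-Glo.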

[13] = qHTS assay to identify small molecule agonists or antagonists of the thyroid stimulating hormone receptor (TSHR) signaling pathway - wild type cell line counter screen (AID 1259384; calls by dose curve)
Summary of the method: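 Wild-type HEK293 cells were plated 18 h at 37 C/5% CO2, pin-dosed with compound plus Ro20-1724 medium, held 30 min at room temperature, then given cAMP-d2 and anti-cAMP-cryptate; fluorescence was read after 1 h. Fifteen concentrations, triplicate.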

[14] = molecular target: Thyrotropin receptor (Homo sapiens) (UniProt P16473); test: qHTS assay to identify small molecule antagonists of the thyroid stimulating hormone receptor (TSHR) signaling pathway (AID 1259385; calls by dose curve; further: nearly all actives have a fitted effect of over 20% in size)
Summary of the method: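 TSHR-HEK293 cells were plated and held 18 h at 37C/5% CO2, then given compound plus Ro20-1724 and stimulated with TSH at 1.5 ng/mL final. After 30 min at room temperature, cAMP was detected with cAMP-d2/anti-cAMP-cryptate (1 h) by fluorescence.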

[15] = qHTS assay to identify small molecule agonists of the estrogen receptor alpha (ER-alpha) signaling pathway in the presence of an antagonist - cell viability counter screen (AID 1259386);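 further: series mostly up to about 92 µM; cells exposed to compounds for 22 h at 37 °C before the viability read; nearly all actives have a fitted effect of over 30% in size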
Summary of the method: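 Cytotoxicity was measured in parallel with the ERE-luciferase agonist screen, in the same wells. The cells were VM7Luc4E2, which endogenously express ER-alpha, and treatment was with compounds plus 10.0nM ICI-182,780 for 22hr.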

[16] = qHTS assay to identify small molecule antagonists of the sonic hedgehog signaling (Shh) pathway (AID 1259369; calls by dose curve; further: nearly all actives have a fitted effect of over 45% in size; further: potency means the concentration at half of the fitted maximal effect)
Summary of the method: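 Cells are plated and held 4hr at 37 C, compounds (DMSO) are pinned in, conditioned medium is added to stimulate the pathway, and after 24hr luciferase reagent is added for 30min before luminescence is read.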

[17] = molecular target: Estrogen receptor (Homo sapiens) (UniProt P03372); test: qHTS assay to identify small molecule agonists of the estrogen receptor alpha (ER-alpha) signaling pathway in the presence of an antagonist (AID 1259383; calls by dose curve; further: top concentration of the series differs between compounds; nearly all actives have a fitted effect of over 15% in size)
Summary of the method: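 Agonist-mode confirmation in the presence of the ER antagonist ICI-182,780 at 10.0nM final. Breast-derived VM7Luc4E2 reporter cells were exposed to compounds for 22hr, and ERE-driven luciferase was quantified by luminescence.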

[18] = molecular target: Estrogen receptor beta (Homo sapiens) (UniProt Q92731); test: qHTS assay to identify small molecule antagonists of the estrogen receptor beta (ER-beta) signaling pathway (AID 1259378; active means well fitted inhibition curve with a large enough effect in the signal ratio in the repeat runs, not every such curve was filed as active; the % refers to the signal ratio)
Summary of the method: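 ER-beta-UAS-bla HEK293T (GripTite) cells in 2% charcoal-stripped FBS medium were preincubated 6 hr at 37C, dosed with compound, then stimulated with 1 nM E2 (final) for 16 hr; beta-lactamase reporter read by B/G FRET fluorescence after 2 hr substrate loading.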

Sequence of Estrogen receptor (Homo sapiens) (P03372 whole entry, looked up): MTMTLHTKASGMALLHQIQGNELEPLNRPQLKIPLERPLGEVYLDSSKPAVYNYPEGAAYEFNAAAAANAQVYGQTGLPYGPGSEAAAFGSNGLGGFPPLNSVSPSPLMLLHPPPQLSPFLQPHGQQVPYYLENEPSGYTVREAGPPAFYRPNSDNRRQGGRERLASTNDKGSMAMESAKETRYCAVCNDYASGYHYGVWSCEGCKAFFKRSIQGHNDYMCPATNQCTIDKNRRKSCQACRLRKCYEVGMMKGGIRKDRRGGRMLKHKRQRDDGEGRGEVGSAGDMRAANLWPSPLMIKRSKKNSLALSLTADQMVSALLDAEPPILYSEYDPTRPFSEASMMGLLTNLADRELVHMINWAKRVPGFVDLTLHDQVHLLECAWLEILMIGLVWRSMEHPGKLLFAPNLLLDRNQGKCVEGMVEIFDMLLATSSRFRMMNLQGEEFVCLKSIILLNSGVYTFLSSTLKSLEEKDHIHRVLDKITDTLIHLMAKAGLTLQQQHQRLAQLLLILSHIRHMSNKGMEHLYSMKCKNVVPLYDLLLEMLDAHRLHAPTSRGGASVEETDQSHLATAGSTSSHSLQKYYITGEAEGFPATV
Sequence of Estrogen receptor beta (Homo sapiens) (Q92731 whole entry, looked up): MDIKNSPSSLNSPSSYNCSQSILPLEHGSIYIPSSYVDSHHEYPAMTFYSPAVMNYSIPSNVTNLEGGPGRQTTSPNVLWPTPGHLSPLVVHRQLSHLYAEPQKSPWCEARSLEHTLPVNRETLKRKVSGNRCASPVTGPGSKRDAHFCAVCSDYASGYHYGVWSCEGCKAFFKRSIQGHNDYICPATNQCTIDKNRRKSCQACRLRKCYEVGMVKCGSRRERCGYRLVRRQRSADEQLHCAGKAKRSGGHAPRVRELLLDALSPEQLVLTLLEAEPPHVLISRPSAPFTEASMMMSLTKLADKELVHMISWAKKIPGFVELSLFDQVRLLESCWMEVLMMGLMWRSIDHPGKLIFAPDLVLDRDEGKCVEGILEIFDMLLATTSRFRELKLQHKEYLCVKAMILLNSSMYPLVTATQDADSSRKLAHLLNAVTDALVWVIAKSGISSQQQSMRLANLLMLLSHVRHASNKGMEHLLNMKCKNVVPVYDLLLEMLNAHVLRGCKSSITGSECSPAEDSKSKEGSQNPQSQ
Sequence of Thyrotropin receptor (Homo sapiens) (P16473 whole entry, looked up): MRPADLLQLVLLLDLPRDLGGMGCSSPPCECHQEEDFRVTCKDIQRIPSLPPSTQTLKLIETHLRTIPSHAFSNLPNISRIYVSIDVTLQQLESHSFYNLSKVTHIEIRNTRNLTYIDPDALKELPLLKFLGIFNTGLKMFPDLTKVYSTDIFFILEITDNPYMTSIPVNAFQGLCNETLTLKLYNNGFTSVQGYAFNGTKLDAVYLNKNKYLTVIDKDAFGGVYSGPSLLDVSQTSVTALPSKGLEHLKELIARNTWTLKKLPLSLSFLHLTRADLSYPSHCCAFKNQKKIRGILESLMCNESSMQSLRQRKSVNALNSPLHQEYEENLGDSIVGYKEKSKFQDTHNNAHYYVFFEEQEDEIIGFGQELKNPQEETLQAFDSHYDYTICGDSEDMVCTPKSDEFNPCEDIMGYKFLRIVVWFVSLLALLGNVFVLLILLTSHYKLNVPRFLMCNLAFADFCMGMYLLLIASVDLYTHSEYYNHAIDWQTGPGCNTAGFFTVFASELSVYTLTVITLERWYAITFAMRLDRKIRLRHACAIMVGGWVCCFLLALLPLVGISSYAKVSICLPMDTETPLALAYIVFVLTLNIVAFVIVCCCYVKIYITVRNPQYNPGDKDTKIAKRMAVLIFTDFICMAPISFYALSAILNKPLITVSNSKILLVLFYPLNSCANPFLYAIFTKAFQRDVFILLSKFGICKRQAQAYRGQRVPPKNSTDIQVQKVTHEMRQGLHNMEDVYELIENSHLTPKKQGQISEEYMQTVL

Compound	Potency [1]	Potency [2]	outcome [3]	Potency [4]	Potency [5]	Potency [6]	Potency [7]	Potency [8]	Potency [9]	Potency [10]	Potency [11]	Potency [12]	outcome [13]	Potency [14]	Potency [15]	Potency [16]	Potency [17]	Potency [18]
O=C1OCCN1/N=C/c1ccc([N+](=O)[O-])o1	inactive	inactive	inactive	inactive	inactive	inactive	inactive	inactive	inactive	inactive	inactive	inactive	inactive	inactive	inactive			
COC(=O)[C@@H]1CC2=CC(=O)CC[C@]2(C)[C@@]23O[C@@H]2C[C@@]2(C)[C@@H](CC[C@@]24CCC(=O)O4)[C@H]13	inactive	inactive	inactive	inactive	inactive	inactive	inactive	inactive		inactive	inactive	inactive	inactive	inactive	inactive	inactive	inactive	
CCCCCCCCCOC(C)=O	inactive	inactive		inactive	inactive	inactive	inactive	inactive	inactive	inactive	inactive	inactive	inactive	inactive		inactive	inactive	inactive
CCCCCCCCCCOS(=O)(=O)O	inactive	inactive		inactive	inactive	inactive	inactive	inactive		inactive		inactive	inactive	inactive	inactive	inactive	inactive	
CCCOc1ccc(S(=O)(=O)N2CCN(CC)CC2)cc1-c1nc2c(CC)n(Cc3ccccn3)nc2c(=O)[nH]1	inactive	inactive		inactive	inactive			inactive		inactive	inactive	inactive	inactive				inactive	
CO/N=C1\CN(c2nc3c(cc2F)c(=O)c(C(=O)O)cn3C2CC2)CC1CN (stereo unspecified)	inactive	inactive		inactive	inactive		inactive	inactive	inactive	inactive		inactive	inactive	inactive		inactive	inactive	
CC1=CC(O)CC(C)(C)C1 (stereo unspecified)	inactive	inactive		inactive		inactive	inactive	inactive		inactive	inactive	inactive	inactive	inactive		inactive	inactive	
CC(C)c1nnc2ccc(-c3ocnc3-c3cc(F)ccc3F)cn12	inactive	30.6 µM (active)		inactive	inactive	inactive	inactive	inactive	inactive	inactive	inactive	inactive	inactive	inactive	inactive			
Cc1oc(C)c(C(=O)Nc2ccccc2)c1C	inactive	24.3 µM (active)		27.3 µM (active)		inactive	inactive	inactive				inactive			inactive		inactive	
CC(Cl)C(Cl)Cl (stereo unspecified)	inactive	inactive		inactive		inactive	inactive	inactive	inactive	inactive	inactive	inactive	inactive	inactive	inactive	inactive		
CC(=O)[C@H]1CC[C@H]2[C@@H]3C=CC4=CC(=O)CC[C@@]4(C)[C@@H]3CC[C@]12C	inactive	inactive		inactive		inactive	inactive	inactive	inactive	inactive	inactive	inactive	inactive	inactive	inactive	11.9 µM (active)	inactive	
CC(C)C(=O)O	inactive	inactive		inactive		inactive	inactive	inactive		inactive	inactive	inactive						
Cc1ccc(S)cc1	inactive	inactive		inactive	inactive	inactive	inactive	inactive	inactive	inactive		inactive	inactive	inactive	inactive			
CCc1c2c(nc3ccc(OC(=O)N4CCC(N5CCCCC5)CC4)cc13)-c1cc3c(c(=O)n1C2)COC(=O)[C@]3(O)CC	inactive	23.7 µM (active)		inactive			inactive	inactive	inactive	inactive	inactive	inactive	inactive				inactive	
Cc1ccnc2ccccc12	inactive	inactive		inactive	inactive	inactive		inactive	inactive	inactive	inactive	inactive	inactive		inactive	48.4 µM (active)		inactive
